Out of some 4,400 compounds screened, about 3,700 (84%) were called active.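 How the source made its calls: active means inhibition above about 39% in either of two replicate wells at 20 µM (limit read from the data); inactive means the rest.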 The set was probably picked from earlier hits. The list is a sample of the results.
Assay: growth inhibition of tim23-1 ts yeast, retest – luminescence, single concentration, confirmation (AID 463218);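 further: temperature-sensitive tim23-1 mutant grown at 25 °C; 0% = DMSO wells with yeast and 100% = medium wells without yeast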
Conditions: S. cerevisiae tim23-1 growth, BacTiter-Glo luminescence, 24 h; at 20 µM; hits give high values
With `CCOC(=O)C1=C(C)N=c2s/c(=C\C(=O)OC)c(=O)n2C1c1ccc(OC)cc1` (stereo not given) the inhibition was 55.2% (active).
In the case of `O=[N+]([O-])c1ccc(N=Cc2c(O)ccc3ccccc23)cc1`, the inhibition is reported as 61.4% (active).
In the case of `O=C(Oc1c(-c2ccco2)oc2ccccc2c1=O)c1cccnc1`, the inhibition is reported as 67.5% (active).
With `COCCNC(=O)/C(C#N)=C/c1cccc(OCc2ccccc2)c1` the inhibition was 67% (active).
With `Cn1c(=O)c(C(=O)Nc2ncccn2)c(O)c2ccccc21` the inhibition was 53.4% (active).
With `CC(=O)N1N=C(c2ccncc2)OC1(Cc1ccccc1)Cc1ccccc1` the inhibition was 49.8% (active).
For `COc1ccc(S(=O)(=O)N2CCN(C(C)C(=O)Nc3ccc(C(C)C)cc3)CC2)cc1` (stereo not given), the inhibition was 51.4% (active).
With `O=C(NC(=S)Nc1cccc2c(O)cccc12)c1cccc(Br)c1` the inhibition was 23.2% (inactive).
For `S=C(NCCCc1ccccc1)Nc1ccc(Br)cc1`, the inhibition was 54.3% (active).
For `COc1ccc(Nc2nc(N)nc(CSC(=S)N3CCC(C)CC3)n2)cc1`, the inhibition was 49.7% (active).
In the case of `O=C(N/N=C/C=C/c1ccco1)c1cccs1`, the inhibition is reported as 68.9% (active).
With `O=c1c(-c2ccc3c(c2)OCCO3)c(C(F)(F)F)oc2cc(O)cc(O)c12` the inhibition was 63.5% (active).
With `CC1(C)C2CCC1(C)C(OC(=O)c1ccc(O)cc1)C2` (stereo not given) the inhibition was 58% (active).
For `N/C(Cc1ccc([N+](=O)[O-])cc1)=N\OC(=O)C1CCCCC1`, the inhibition was 64.3% (active).
For `Cc1ccc(Oc2nc(-c3ccccn3)nc3ccccc23)cc1`, the inhibition was 46.1% (active).
In the case of `CCn1c2ccccc2c2cc(NC(=S)N3CCOCC3)ccc21`, the inhibition is reported as 31.6% (inactive).
With `O=c1c2cc(Br)ccc2nc(-c2cccc(Cl)c2)n1O` the inhibition was 60.2% (active).
In the case of `O=C1Nc2ccccc2/C1=C/c1ccnc2ccccc12`, the inhibition is reported as 56.8% (active).
For `Cc1ccc(C2CC(=O)NC(SCC(=O)OCc3ccccc3)=C2C#N)o1` (stereo not given), the inhibition was 53.8% (active).
For `O=C(N/N=C\c1cccc(Br)c1)c1ccccc1-n1cccc1`, the inhibition was 50.8% (active).
In the case of `O=C1C=C(c2cccc(Cl)c2O)C[C@@H](c2ccc(F)cc2)C1`, the inhibition is reported as 51.5% (active).
For `CCSC1=C(C#N)C(=O)n2c1cc1c2CCCC1`, the inhibition was 56.1% (active).
In the case of `O=[N+]([O-])c1ccc(C=Nc2ccc(Cl)cc2Cl)s1`, the inhibition is reported as 77.5% (active).
In the case of `O=C1Oc2ccccc2C(=O)/C1=C/c1ccccc1O`, the inhibition is reported as 89% (active).
In the case of `c1ccc2cc(CCCc3cc4ccccc4cn3)ncc2c1`, the inhibition is reported as 40.3% (active).
In the case of `Cc1ccc(C(=O)OC2=CC(=O)CC(C)(C)C2)cc1`, the inhibition is reported as 38% (active).
In the case of `Cc1ccc(N=Cc2c(O)cc(C)oc2=O)c(C)c1`, the inhibition is reported as 12.4% (inactive).
In the case of `COc1cc(/C=N/Nc2nc3ccccc3s2)ccc1O`, the inhibition is reported as 33.5% (inactive).
With `COc1ccc(Oc2cn[nH]c2-c2ccc(OC)cc2O)cc1` the inhibition was 59.6% (active).
For `Cc1ccccc1C1=N/C(=C/c2cccnc2)C(=O)O1`, the inhibition was 57% (active).
With `O=C(/C=C/c1ccccc1)c1ccccc1O` the inhibition was 62.4% (active).
With `C/C(=N/NC(=O)c1cc(Cl)ccc1O)C12CC3CC(CC(C3)C1)C2` the inhibition was 59.9% (active).
In the case of `N/C(=N\OC(=O)CCc1ccccc1)c1ccc(Cl)cc1`, the inhibition is reported as 67.7% (active).
With `CC(=NCc1ccc2c(c1)OCO2)C1=C(O)c2ccccc2C1=O` the inhibition was 67.6% (active).
For `COC(=O)c1c(NC(=O)CSc2nncs2)sc2c1CCCCC2`, the inhibition was 46.1% (active).
For `N/C(=N\OC(=O)Nc1ccc(Cl)c(Cl)c1)c1ncc(C(F)(F)F)cc1Cl`, the inhibition was 71.8% (active).
For `CCc1ccc(C(=O)NC(=S)Nc2ccccc2N2CCOCC2)cc1`, the inhibition was 49.2% (active).
For `COc1ccccc1-c1n[nH]c2c1[C@H](C)CC[C@H]2C(C)C`, the inhibition was 61.8% (active).
In the case of `O=C(CNC(=O)OCc1ccccc1)Oc1cc2oc(=O)cc(-c3ccccc3)c2cc1Cl`, the inhibition is reported as 31.1% (inactive).
With `CCC(C)c1ccc(NC(=O)COC(=O)C2CCCC2)cc1` (stereo not given) the inhibition was 49.4% (active).
In the case of `CCC1=NN(C(=O)Cc2ccc([N+](=O)[O-])cc2)C(O)(c2ccc(Br)cc2)C1` (stereo not given), the inhibition is reported as 45.7% (active).
In the case of `COc1ccc(/C=C2/C(=O)N(c3ccccc3)N=C2C)c(OC)c1`, the inhibition is reported as 49.5% (active).
With `Clc1ccc(C2CC(c3cccs3)n3ncnc3N2)cc1Cl` (stereo not given) the inhibition was 40.9% (active).
With `CC(=NCc1ccco1)C1=C(O)c2ccccc2C1=O` the inhibition was 50.4% (active).
For `Cc1cc(Nc2ccc(Br)cc2)nc2ccccc12`, the inhibition was 68.2% (active).
In the case of `O=C(c1cc(-c2ccc(O)cc2)on1)N1CCCc2ccccc21`, the inhibition is reported as 50.6% (active).
With `COc1ccc(/C(N)=N/OC(=O)CCCc2ccccc2)cc1` the inhibition was 41.2% (active).
With `Cc1cccc(-c2nc(Nc3ccc(O)cc3)c3ccccc3n2)c1` the inhibition was -19.6% (inactive).
For `Cc1oc2c(c1C(=O)N1CCOCC1)C(=O)c1ccccc1C2=O`, the inhibition was 59.5% (active).
With `COc1cc(NC(=O)c2cccs2)ccc1NC(=O)c1ccccc1Cl` the inhibition was 42.2% (active).
With `COc1ccc2c(c1)C(=C(C#N)C#N)C(=O)N2CCc1ccccc1` the inhibition was -89.4% (inactive).
With `Cc1ccccc1OCC(=O)Nc1ccc(N2CCN(C(=O)C(C)C)CC2)c(Cl)c1` the inhibition was 76.3% (active).
For `CCCc1nc2c(c(=O)c3ccccc3n2C)c(=O)n1C1CCCCCC1`, the inhibition was 58.9% (active).
In the case of `Cc1cc(C)c(S(=O)(=O)c2ccccc2)c(OC(=O)c2c(F)cccc2Cl)n1`, the inhibition is reported as 61.8% (active).
With `Cc1cccc(NC(=S)Nc2ccc(Cl)c(Cl)c2)c1` the inhibition was 63.8% (active).
For `Cc1ccoc1C(=O)Nc1cccc(Oc2ccccc2)c1`, the inhibition was 75.2% (active).
With `O=C(NCCc1ccc(F)cc1)c1ccc(S(=O)(=O)N2CCCCC2)cc1` the inhibition was 56% (active).
For `C[C@@H]1C(c2ccc(F)cc2)=NN(c2ccc(Br)cc2)[C@H]1C(=O)N1CCOC1=O`, the inhibition was 44.6% (active).
In the case of `CCCCCCc1ccc(O)cc1O`, the inhibition is reported as 45.3% (active).
In the case of `COc1cccc(C2Nc3cccc4cccc(c34)N2)c1`, the inhibition is reported as 77.5% (active).
For `Cc1[nH][nH]c(=O)c1C(c1ccc(-c2ccc(Cl)cc2)o1)c1c(C)[nH][nH]c1=O`, the inhibition was 62.4% (active).
For `O=C(N/N=C\c1cc(Br)c(Br)o1)C1COc2ccccc2O1` (stereo not given), the inhibition was 31% (inactive).
In the case of `COc1ccc(-c2cc(C3CCN(c4ncccc4[N+](=O)[O-])CC3)[nH]n2)cc1`, the inhibition is reported as 46% (active).
In the case of `COc1cccc(-c2sc3ccc(OC)cc3c2-c2ccc(OCCN3CCCCC3)cc2)c1`, the inhibition is reported as 23.4% (inactive).
For `Cc1cccc(/C(N)=N/OC(=O)c2ccccc2Cl)c1`, the inhibition was 75.3% (active).
With `CCOc1ccccc1/C=c1\sc2nc(-c3ccco3)nn2c1=O` the inhibition was 56.6% (active).
For `O=c1nc2s/c(=C\c3ccco3)c(=O)n2nc1Cc1ccccc1`, the inhibition was -20.4% (inactive).
In the case of `N#C/C(=C\c1ccccc1C(F)(F)F)C(=O)Nc1ccccc1F`, the inhibition is reported as 71.7% (active).
With `c1ccc(-c2nnc3n2NC(c2ccc4c(c2)OCO4)S3)cc1` (stereo not given) the inhibition was 43.8% (active).
With `C=CCNC(=O)c1ccc2c3n(nc2c1)-c1ccc(C)cc1CO3` the inhibition was 75.2% (active).
With `Cc1cccc(C)c1N1C(=O)CN(Cc2ccccc2)C1=S` the inhibition was 44.8% (active).
With `CC1(C)C=Cc2c(ccc3c2OC[C@@H](c2ccc(O)cc2O)C3)O1` the inhibition was 29.5% (inactive).
In the case of `O=C(CSc1cccc2cccnc12)N/N=C/c1cccnc1`, the inhibition is reported as 62% (active).
For `COc1cc(SC)ccc1C(=O)Nc1nc(C)cs1`, the inhibition was 57.5% (active).
With `Cc1nn(CC(=O)Nc2nc3ccccc3s2)c(C)c1[N+](=O)[O-]` the inhibition was 54% (active).
For `COc1ccc2c(c1)C(NS(=O)(=O)OCC(Cl)(Cl)Cl)CCC2` (stereo not given), the inhibition was 52.8% (active).
In the case of `Cc1ccccc1C(=O)NC(=S)NC1CC1`, the inhibition is reported as 12.2% (inactive).
In the case of `c1ccc(-c2nc(NCc3ccco3)c3ccccc3n2)cc1`, the inhibition is reported as 64.7% (active).
With `Cc1cccc(Oc2c([N+](=O)[O-])c(=O)n(C)c3ccccc23)c1` the inhibition was 59.6% (active).
In the case of `COc1ccc(/C=C(\C#N)C(=O)ONC2=NCCCCC2)cc1`, the inhibition is reported as 81.6% (active).
For `Cc1cc2ncn(CCCCOc3ccccc3)c2cc1C`, the inhibition was 27.3% (inactive).
In the case of `CCC(=O)Nc1nc(C)c(C(=O)Nc2cccc(Cl)c2)s1`, the inhibition is reported as 75.2% (active).
With `CCc1ccc2c(c1)C1(NN=C(c3ccccc3)S1)C(=O)N2` (stereo not given) the inhibition was 53.2% (active).
For `CC(C)(C)c1ccc(Oc2ccc(N)cc2)cc1`, the inhibition was 51.7% (active).
In the case of `CC1CCC2CCCCC2N1C(=O)c1cc([N+](=O)[O-])cc([N+](=O)[O-])c1` (stereo not given), the inhibition is reported as 42.8% (active).
For `N/C(Cc1ccc([N+](=O)[O-])cc1)=N\OC(=O)COc1ccc2ccccc2c1`, the inhibition was 72.3% (active).
For `O=C1NC(Nc2nc3ccccc3s2)(C(F)(F)F)C(=O)N1C1CCCCC1` (stereo not given), the inhibition was 63.5% (active).
With `O=C(N[C@H]1C/C=C\C(c2cccc(F)c2)N(Cc2ccccc2)C(=O)C1)OCC1c2ccccc2-c2ccccc21` (stereo not given in full) the inhibition was 40% (active).
In the case of `O=c1oc(-c2ccccc2NS(=O)(=O)c2ccc(Cl)cc2)nc2ccccc12`, the inhibition is reported as 56% (active).
In the case of `O=c1ccc2c(-c3ccccc3S(=O)(=O)O)c3ccc(O)c(O)c3oc-2c1O`, the inhibition is reported as 43.4% (active).
With `O=C(CC(O)(C(F)(F)F)C(F)(F)F)Nc1ccc(Cl)c(Cl)c1` the inhibition was 92.1% (active).
With `CC(C)NC(=O)/C(C#N)=C\c1ccc(N(C)C)c(Br)c1` the inhibition was 62.2% (active).
In the case of `Cc1[nH]n(C(N)=S)c(=O)c1N=Nc1ccc(Cl)cc1Cl`, the inhibition is reported as 70% (active).
In the case of `Cc1ccc2nc(Nc3ccccc3)cc(C)c2c1`, the inhibition is reported as 43.1% (active).
With `O=C(c1cc(-c2cccc(O)c2)on1)N1CCc2ccccc2C1` the inhibition was 48.2% (active).
For `CN1C(=O)/C(=N/OC(=O)c2ccccc2Br)c2ccccc21`, the inhibition was -64.7% (inactive).
In the case of `Cc1nc2sc(C(=O)c3ccccc3)c(N)c2c2c1CCCC2`, the inhibition is reported as 54.4% (active).
For `CC(=O)Oc1ccc2c(c1)C(=O)c1ccccc1C2=O`, the inhibition was 68.2% (active).
With `CCN1C(=O)/C(=C2\SC(N3CCCCC3)=NC2=O)c2ccccc21` the inhibition was 41.5% (active).
For `O=C(Nc1nnc(SCc2c(Cl)cccc2Cl)s1)C1CCCO1` (stereo not given), the inhibition was 49.7% (active).

Reference: PubChem BioAssay AID463218 (Sanford-Burnham Center for Chemical Genomics, 2010)
